Screening results: PubChem BioAssay, several laboratories
GRK2 inh: human GRK2 inhibition via aptamer displacement; inhibition of aptamer binding, % at 10 µM; bead flow cytometry, FAM-aptamer displacement from GRK2; 330,000 tested, 0.59% active;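 active = inhibition of aptamer binding above 40%, roughly 3 SD of noise, on plates passing a quality check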;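 note: median bead fluorescence of bound FAM aptamer so fluorescent compounds give negative values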
TMEM16A inh: inhibitors of mouse TMEM16A calcium-activated chloride channel; Q8BHY3; HEK293 TMEM16A/YFP iodide influx fluorescence, ionomycin; normalized B-score (activity score, 25-100; higher = stronger inhibition) at 10 µM; 310,000 tested, 1.2% active; AID 588511;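 active = ratio plate-corrected score three or more library SD toward inhibition, starting fluorescence score within five deviations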;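 note: score derived from kinetic fluorescence span divided by baseline fluorescence per well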
TMEM16A act: mouse TMEM16A channel activation, primary screen; HEK293 TMEM16A/YFP-H148Q/I152L, iodide quench fluorescence; active compounds read low; 340,000 tested, 0.3% active; AID 623877; B-score at 10 µM; Q8BHY3;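 active = fluorescence-ratio B-score plate-corrected deviation score at least 3 library SD below zero, with starting fluorescence score within 5 deviations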;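 note: channel opened by trigger with iodide after compound preincubation; score built on the fluorescence ratio of max minus min over baseline; more negative score means more quench and so TMEM16A activation or potentiation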
NOD2 RIPK2 PPI: blocks binding of human NOD2 to RIPK2 | O43353 | CHO BLA complementation NOD2-RIPK2, CCF4 ratio | inhibition, % at 4.98 µM | 360,000 tested, 0.38% active | AID 624267; in the data active = inhibition above about 21%;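 note: 0% = vehicle only and 100% = reference blocker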
TLR9-MyD88 block: inhibitors of human TLR9-MyD88 binding. Q9NR96+Q99836. CHO BLA complementation TLR9-MyD88, CCF4 FRET ratio. inhibition, % at 4.98 µM. 340,000 tested, 0.21% active;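 active = inhibition above the mean over all tested compounds plus 3 SD, cut at about 21% in these data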;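 note: 0% = DMSO only wells and 100% = clavulanate BLA inhibitor control wells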
Target sequence (Q99836 whole entry, looked up): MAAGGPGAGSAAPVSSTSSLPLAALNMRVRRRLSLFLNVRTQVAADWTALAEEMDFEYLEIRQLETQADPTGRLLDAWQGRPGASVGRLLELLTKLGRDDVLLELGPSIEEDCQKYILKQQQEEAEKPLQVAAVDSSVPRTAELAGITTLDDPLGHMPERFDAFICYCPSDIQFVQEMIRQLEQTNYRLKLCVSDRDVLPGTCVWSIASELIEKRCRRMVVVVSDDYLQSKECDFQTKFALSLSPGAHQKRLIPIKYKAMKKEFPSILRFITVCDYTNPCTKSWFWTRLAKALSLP
Target sequence (Q9NR96 whole entry, looked up): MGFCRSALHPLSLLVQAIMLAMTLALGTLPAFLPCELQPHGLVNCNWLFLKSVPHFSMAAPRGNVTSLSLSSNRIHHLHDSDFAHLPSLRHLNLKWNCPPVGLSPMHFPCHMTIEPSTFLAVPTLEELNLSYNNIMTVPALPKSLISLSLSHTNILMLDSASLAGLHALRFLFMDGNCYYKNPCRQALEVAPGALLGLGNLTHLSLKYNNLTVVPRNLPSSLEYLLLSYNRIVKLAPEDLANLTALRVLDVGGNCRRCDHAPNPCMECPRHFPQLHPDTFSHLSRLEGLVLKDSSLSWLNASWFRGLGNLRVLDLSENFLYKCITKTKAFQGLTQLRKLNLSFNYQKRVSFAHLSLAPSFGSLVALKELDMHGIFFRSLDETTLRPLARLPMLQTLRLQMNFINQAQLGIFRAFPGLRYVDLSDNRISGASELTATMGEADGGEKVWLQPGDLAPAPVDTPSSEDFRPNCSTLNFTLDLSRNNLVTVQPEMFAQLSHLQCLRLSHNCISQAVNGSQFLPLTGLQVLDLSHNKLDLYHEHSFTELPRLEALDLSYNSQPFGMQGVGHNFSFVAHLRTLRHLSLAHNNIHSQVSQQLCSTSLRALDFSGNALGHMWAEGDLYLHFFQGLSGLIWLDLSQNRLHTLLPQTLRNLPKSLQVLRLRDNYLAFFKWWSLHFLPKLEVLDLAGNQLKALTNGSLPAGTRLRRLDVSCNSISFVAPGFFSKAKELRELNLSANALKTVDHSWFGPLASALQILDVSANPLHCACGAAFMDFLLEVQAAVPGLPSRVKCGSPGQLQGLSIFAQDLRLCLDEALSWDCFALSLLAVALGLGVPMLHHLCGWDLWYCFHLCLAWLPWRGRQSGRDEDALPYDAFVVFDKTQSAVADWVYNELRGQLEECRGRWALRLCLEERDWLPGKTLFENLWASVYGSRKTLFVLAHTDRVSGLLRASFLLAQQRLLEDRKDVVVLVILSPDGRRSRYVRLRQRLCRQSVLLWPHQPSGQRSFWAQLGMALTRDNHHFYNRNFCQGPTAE
TLR4-MyD88 BLA: inhibitors of human TLR4-MyD88 binding; 200,000 tested, 0.18% active; HeLa CL3-4 TLR4/MyD88 BLA complementation, FRET ratio; AID 861; O00206+Q99836; inhibition, % at 8.4 µM; in the data active = inhibition above about 25%;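 note: 0% = vehicle and 100% = reference inhibitor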
TLR9-MyD88 cf: TLR9-MyD88 interaction inhibition, confirmation | 680 tested, 51% active | inhibition, % at 4.98 µM | shares compounds with TLR9-MyD88 block | CHO TLR9/MyD88 BLA complementation, CCF4 FRET ratio;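 active = mean inhibition across three repeats above about 21% taken from the earlier screen, limit read from the data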;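 note: blue over green emission ratio reports constitutive TLR9 MyD88 association via BLA complementation; 0% = DMSO vehicle wells and 100% = clavulanate BLA inhibitor wells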
BLA counter-1: counter-screen for TLR9-MyD88 inhibitors: non-selective beta-lactamase inhibitors | shares compounds with TLR9-MyD88 block | CHO-BLA cells, CCF4 FRET ratio, BLA reporter | inhibition, % at 4.98 µM | 680 tested, 7% active;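 active = mean inhibition above a 50% cutoff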;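 note: counterscreen of TLR9-MyD88 hits on CMV-driven BLA in CHO-K1 cells; 0% = DMSO alone and 100% = clavulanate blocking BLA; higher means less blue over green ratio so more BLA blockade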
TLR9 CHO cytotox: CHO cell toxicity counter-screen for TLR9-MyD88 inhibitors. 680 tested, 39% active. AID 588336. inhibition, % at 4.98 µM. shares compounds with TLR9-MyD88 block. TLR9-MyD88 CHO cells cytotoxicity, luminescence; in the data active = inhibition above about 11%
TMEM16A reconf: re-confirmation of mouse TMEM16A chloride channel inhibitors | shares compounds with TMEM16A inh | HEK293 TMEM16A/YFP-H148Q, iodide quench fluorescence; ionomycin added to raise cell calcium | inhibition, % at 10 µM | 2,300 tested, 39% active;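 active = mean duplicate percent inhibition, scaled so buffer wells are 0 and the reference blocker 100, over three buffer SD above buffer mean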
TMEM16A Ca cntr: calcium mobilization counter-screen hit for TMEM16A inhibitor series; TMEM16A/YFP HEK293, Fluo4 calcium mobilization; 2,300 tested, 2% active; shares compounds with TMEM16A inh; calcium response (% of ionomycin), % at 10 µM;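 active = duplicate-averaged calcium signal over 20% of the ionomycin maximum, relative to buffer baseline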;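 note: each well's signal is peak minus trough fluorescence divided by its pre-addition baseline; 0% = buffer wells and 100% = ionomycin wells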
YFP-HEK293 quench: counter-screen for TMEM16A inhibitors: effect in parental YFP-HEK293 cells; YFP ratio F(max-min)/F0 at 10 µM; shares compounds with TMEM16A inh; iodide YFP quench, ionomycin; AID 652233; 2,300 tested, under 10 active;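 active = yellow fluorescent protein signal ratio exceeding the buffer control mean by over 5 SD of those controls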;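 note: ratio is mean of duplicate wells from kinetic YFP trace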
ClC-1 inh: selectivity of TMEM16A inhibitors: inhibition of rat ClC-1 chloride channel. shares compounds with TMEM16A inh. CHO ClC-1-YFP, iodide influx fluorescence quench; iodide control reads 0, buffer control 100. ratio percent, % at 10 µM. 2,300 tested, under 10 active. AID 652236;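 active = duplicate-mean ratio percent above the mean of iodide-only control wells, which defines zero, plus 5 of their SD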;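 note: higher percent means stronger block of ClC-1 iodide influx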
NOD2-RIPK2 conf: confirmation of human NOD2-RIPK2 interaction inhibitors; 1,200 tested, 70% active; shares compounds with NOD2 RIPK2 PPI; CHO cells, NOD2-RIPK2 BLA complementation, CCF4 FRET; inhibition, % at 4.98 µM;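 active = mean inhibition across replicates above a set limit taken from the earlier primary screen, cut at about 21% in these data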;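 note: 0% = DMSO-only wells and the high end = clavulanate BLA-blocked wells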
BLA counter-2: counter-screen for NOD2-RIPK2 interaction inhibitors: BLA reporter. 1,200 tested, 57% active. shares compounds with NOD2 RIPK2 PPI. inhibition, % at 4.98 µM. CHO BLA reporter, CCF4 FRET ratio, counterscreen. AID 624371;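 active = mean inhibition above the low-control mean inhibition plus three low-control SD, cut at about 11% in these data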;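 note: 0% = DMSO only wells and 100% = clavulanate high control wells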
* marks the source's active call; other numbers are inactive results. Compounds with a hit are over-represented: about 2.2% of the library has one in this group of screens.

Screening CC[C@@]1(O)C(=O)OCc2c1cc1n(c2=O)Cc2cc3c(CN(C)C)c(O)ccc3nc2-1 returned GRK2 inh 3.0, TMEM16A inh inactive, TMEM16A act inactive, NOD2 RIPK2 PPI 71.6*, TLR9-MyD88 block 54.1*, TLR9-MyD88 cf 49.3*, BLA counter-1 52.2*, TLR9 CHO cytotox 60.4*, NOD2-RIPK2 conf 81.2* and BLA counter-2 78.5*.
CCN(c1ccccc1)S(=O)(=O)c1ccc(NC(=O)c2nc(S(C)(=O)=O)ncc2Cl)cc1 was read as GRK2 inh 0.0, TMEM16A inh inactive, TMEM16A act -7.62*, NOD2 RIPK2 PPI 96.6*, TLR9-MyD88 block 60.7*, TLR9-MyD88 cf 59.4*, BLA counter-1 39.1, TLR9 CHO cytotox 100.1*, NOD2-RIPK2 conf 97.5* and BLA counter-2 48.7*.
`Cc1ccc(CNC(=O)C2CCC(=O)N(Cc3ccccc3F)C2)s1` (centres undefined) gave GRK2 inh 2.0, TMEM16A inh inactive, TMEM16A act inactive, NOD2 RIPK2 PPI -13.1 and TLR9-MyD88 block 2.1.
O=c1c(O)c(-c2cccs2)oc2ccccc12 was read as GRK2 inh 4.0, TMEM16A inh inactive, TMEM16A act inactive, NOD2 RIPK2 PPI 29.5*, TLR9-MyD88 block 20.9*, TLR4-MyD88 BLA 18.9, TLR9-MyD88 cf 17.7, BLA counter-1 18.9, TLR9 CHO cytotox 4.2, NOD2-RIPK2 conf 41.0* and BLA counter-2 38.4*.
For O=C(COC(=O)CC(c1ccccc1)c1ccccc1)Nc1cccc(F)c1 the results were GRK2 inh 0.0, TMEM16A inh inactive, TMEM16A act inactive, NOD2 RIPK2 PPI -3.5, TLR9-MyD88 block 0.4 and TLR4-MyD88 BLA -4.2.
CS(=O)(=O)c1sc(C#N)c2c1C(=O)CC(c1ccccc1)C2 (centres undefined) was read as GRK2 inh 0.0, TMEM16A inh inactive, TMEM16A act -11*, NOD2 RIPK2 PPI 98.5*, TLR9-MyD88 block 58.3*, TLR9-MyD88 cf 52.9*, BLA counter-1 38.1, TLR9 CHO cytotox 99.7*, NOD2-RIPK2 conf 94.1* and BLA counter-2 36.1*.
For CC(C)[C@H](NC(=O)N1CC(=O)Nc2ccccc21)C(=O)N1CCC[C@@H]1C(=O)O the results were GRK2 inh 0.0, TMEM16A inh inactive, TMEM16A act inactive, NOD2 RIPK2 PPI -7.6 and TLR9-MyD88 block 0.5.
Nc1c(C(=O)c2ccccc2)sc2nsc(SCCN3CCCC3)c12 was read as GRK2 inh 0.0, TMEM16A inh inactive, TMEM16A act inactive, NOD2 RIPK2 PPI 28.9*, TLR9-MyD88 block 28.3*, TLR9-MyD88 cf 21.0*, BLA counter-1 18.1, TLR9 CHO cytotox 9.2, TMEM16A reconf inactive, TMEM16A Ca cntr inactive, YFP-HEK293 quench -0.963, ClC-1 inh -12.0, NOD2-RIPK2 conf 44.5* and BLA counter-2 46.6*.
For O=[N+]([O-])c1cccc(-c2nc(-c3cccs3)c(-c3cccs3)[nH]2)c1 the results were GRK2 inh 1.0, TMEM16A inh inactive, TMEM16A act inactive, NOD2 RIPK2 PPI 3.0, TLR9-MyD88 block -11.4 and TLR4-MyD88 BLA -9.3.
C=C1CC(COc2ccc3c(C)c(Cl)c(=O)oc3c2)(c2ccccc2)OC1=O (centres undefined) was read as TMEM16A act inactive, NOD2 RIPK2 PPI 60.4*, TLR9-MyD88 block 23.7*, TLR9-MyD88 cf 23.5*, BLA counter-1 7.6, TLR9 CHO cytotox 97.6*, NOD2-RIPK2 conf 73.9* and BLA counter-2 28.5*.
Screening O=C(c1nc2n(n1)C(c1ccc(Cl)cc1)C=C(c1ccccc1)N2)N1CCOCC1 (centres undefined) returned GRK2 inh 0.0, TMEM16A inh inactive, TMEM16A act inactive, NOD2 RIPK2 PPI 47.6*, TLR9-MyD88 block 41.9*, TLR4-MyD88 BLA 22.1, TLR9-MyD88 cf 11.8, BLA counter-1 12.0, TLR9 CHO cytotox 1.1, NOD2-RIPK2 conf 27.1* and BLA counter-2 21.2*.
`C[C@@H]1O[C@H](CCc2cccc(Cl)c2)CC2=C1C(=O)OC(C)(C)O2` gave NOD2 RIPK2 PPI -0.6.
Screening Cc1ccc(-c2noc(CCC(=O)NC3CCCC3)n2)cc1 returned GRK2 inh 0.0, TMEM16A inh inactive, TMEM16A act inactive, NOD2 RIPK2 PPI 11.5 and TLR9-MyD88 block 4.9.
For Cc1ccccc1NC(=O)c1nc(S(C)(=O)=O)ncc1Cl the results were GRK2 inh 0.0, TMEM16A inh inactive, TMEM16A act inactive, NOD2 RIPK2 PPI 29.8*, TLR9-MyD88 block 38.1*, TLR9-MyD88 cf 36.6*, BLA counter-1 13.1, TLR9 CHO cytotox 87.2*, NOD2-RIPK2 conf 59.7* and BLA counter-2 29.1*.
`Cc1nnc(Sc2cc(NCCCO)c([N+](=O)[O-])c3nonc23)s1` gave TMEM16A act inactive, NOD2 RIPK2 PPI 40.7*, TLR9-MyD88 block 35.6*, TLR4-MyD88 BLA 14.6, TLR9-MyD88 cf 64.0*, BLA counter-1 3.7, TLR9 CHO cytotox 99.3*, NOD2-RIPK2 conf 59.9* and BLA counter-2 17.6*.
